# GRP78 ERSR act: ER stress response induction in glioma; U87-MG GRP78 promoter luciferase reporter, 16 h; Potency, µM, actives largely listed as activators; hit rate 0.02% among 420,000; AID 602332; also: series mostly up to about 76 µM; nearly all actives have a fitted effect of over 35% in size
#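 Stably transfected U87-MG human glioma cells carrying a GRP78-based luminescent sensor were seeded at 1000 cells/well, pin-dosed with compounds and incubated 16 h. Luciferase reagent was then added, and end-point luminescence was read after 10 min at room temperature.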
# IDH1 R132H inh: human IDH1 R132H inhibition. IDH1-R132H enzyme, NADPH consumption, diaphorase/resazurin fluorescence. Potency, µM (highest dose often 76.6 µM), actives largely listed as inhibitors. hit rate 0.093% among 390,000; also: nearly all actives have a fitted effect of over 65% in size
# Target sequence (O75874 whole entry R132H, stated change not applied): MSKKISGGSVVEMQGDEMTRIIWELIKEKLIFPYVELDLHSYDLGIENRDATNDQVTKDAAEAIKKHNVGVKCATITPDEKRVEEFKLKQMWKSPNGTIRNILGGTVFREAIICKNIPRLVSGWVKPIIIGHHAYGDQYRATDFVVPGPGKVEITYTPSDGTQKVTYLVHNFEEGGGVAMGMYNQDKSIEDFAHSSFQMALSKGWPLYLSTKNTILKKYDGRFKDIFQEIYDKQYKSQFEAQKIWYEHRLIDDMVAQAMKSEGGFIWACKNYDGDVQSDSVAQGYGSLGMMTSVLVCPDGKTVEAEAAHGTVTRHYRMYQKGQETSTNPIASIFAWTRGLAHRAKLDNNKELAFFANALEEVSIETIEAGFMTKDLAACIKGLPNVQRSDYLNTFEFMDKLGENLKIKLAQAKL
#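 IDH1-R132H (0.5 ug/mL dispensed) in pH 7.5 Tris buffer was preincubated 30 min with compound, then given a substrate mix of 0.016 mM NADPH and 2 mM alpha-KG for 80 min at room temperature; remaining NADPH was read by diaphorase/resazurin fluorescence.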
# ALOX12 inh: inhibitors of human 12S-lipoxygenase ALOX12; P18054; purified 12hLO, xylenol orange hydroperoxide absorbance; Potency, µM (doses to about 108 µM), actives largely listed as inhibitors; hit rate 1.1% among 580,000
#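 Purified human 12hLO (150 nM final) in 25 mM Hepes, 0.01% Triton X-100, pH 7.0 was preincubated 15 min at room temperature with compound. Then 40 uM arachidonic acid was added, 30 min. Hydroperoxide was read by Fe-XO absorbance ratio 573/405 nm.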
# TrxR1 substrate: rat thioredoxin reductase 1 substrate activity; hit rate 0.01% among 390,000; AID 588456; Potency, µM (highest dose often 114 µM); O89049; purified TrxR1 substrate turnover, NADPH consumption readout; also: nearly all actives have a fitted effect of over 50% in size
#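 Rat TrxR1, dispensed at 90 nM, was prereduced with 400 uM NADPH (final) for 5 min at ~22 deg C, then incubated with compound 15 min before 400 uM selenite. A first-read NADPH fluorescence drop versus no-compound background flagged substrates.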
# TrxR1 inh: inhibitors of rat thioredoxin reductase 1 | recombinant rTrxR1, NADPH fluorescence consumption, selenite substrate | Potency, µM (titrated, usually from 114 µM), usual class: inhibitors | hit rate 1% among 390,000; also: nearly all actives have a fitted effect of over 65% in size
#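 Rat TrxR1 (90 nM in the dispensed reagent) was pre-reduced with 400 uM NADPH for 5 min at room temperature, then incubated with compound for 15 min. After 400 uM selenite was added, NADPH fluorescence (Ex 340/Em 450 nm) was followed for 8 min.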
# Anesthetic bind: binds horse apoferritin like a general anesthetic | P02791 | apoferritin/1-aminoanthracene competitive binding, fluorescence | Potency, µM (series often up to 77.5 µM), usual class: inhibitors | hit rate 0.074% among 350,000 | AID 485281; also: nearly all actives have a fitted effect of over 20% in size
# Target sequence (P02791 2-175 limits assumed): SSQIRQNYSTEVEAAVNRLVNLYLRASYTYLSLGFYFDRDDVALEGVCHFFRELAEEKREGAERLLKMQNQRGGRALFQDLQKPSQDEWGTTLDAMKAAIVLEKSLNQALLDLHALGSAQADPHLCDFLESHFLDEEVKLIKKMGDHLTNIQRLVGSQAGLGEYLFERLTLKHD
#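 Probe: 1-aminoanthracene (50% saturated, PBS). Protein: horse-spleen apoferritin, 10 uM. Incubation: 10 min, room temperature. Detection: 380 nm excitation, 535 nm emission. Analysis: normalized response, four-parameter Hill.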
# Numbers stand for hits; . = inactive; ? = inconclusive; / = no result given; ! = a repeat was not active; [ ] = dose if it differs, or a comment. Compounds with a hit are over-represented: about 1.7% of the library has one in this group of screens. Calls follow the shape of the dose curve; as a rule, active = well fitted curve in the direction sought with a large enough effect; inconclusive = small, poorly fitted or top-dose-only effect, or another doubt; inactive = no such curve, though single readings can be large; an effect the other way counts as inactive or inconclusive.
SMILES,GRP78 ERSR act,IDH1 R132H inh,ALOX12 inh,TrxR1 substrate,TrxR1 inh,Anesthetic bind
CSc1cccc(Nc2nc(N)c(C(=O)c3ccc(F)cc3)s2)c1,/,/,.,/,/,/
S=c1[nH]nc(-c2cccnc2)n1C1CCCCC1,.,.,.,.,.,.
C=C(C)COc1ccc2c(C)c(CCC(=O)Nc3nc4ccccc4[nH]3)c(=O)oc2c1,/,/,.,/,/,/
O=C(NCc1ccc(F)cc1)N1CCCC(Cn2c(C3CC3)nc3cccnc32)C1 (centres undefined),/,/,.,/,/,/
CCn1c(SCC(=O)c2ccc(C#N)cc2)nnc1-c1ccc(C)cc1,/,/,.,/,/,/
CCCC(=O)Nc1ccc2nc(N3CCN(C(=O)OCC)CC3)cc(C(=O)O)c2c1,/,/,7.9µM,/,/,/
Cc1sc2cc(C(=O)O)[nH]c2c1CN1CCCCC1,/,/,.,/,/,/
CC(=O)CCc1ccc(O)cc1,/,/,.,/,/,/
CC1=C(Cc2cc3ccc(=O)oc3cc2O)CC(C)(C)CC1,/,/,6.31µM,/,/,/
O=C(O)c1ccc2c3c(ncnc13)-c1ccccc1C2=O,?,.,/,.,10µM,.
Cc1cc(CN2CCn3c(nn(-c4ccc(C(F)(F)F)cc4)c3=O)C2)no1,/,/,.[6.33 µM],/,/,/
COc1cc(OC)c(-c2c3cc(O)c(=O)cc-3oc3cc(O)c(O)cc23)cc1OC,.,11.7µM,?,.,.,.
C(=C\c1ccco1)/c1ccc2ccccc2n1,.,.,40µM,.,?,.
COc1ccc(-c2nc(NC(=O)c3ccco3)sc2C)cc1,.,.,?,/,/,/
CC(C)c1[nH]nc2c1C(Cc1ccccc1)C(C#N)=C(N)O2 (centres undefined),.,.,.,.,17.8µM,.
COc1ccc(-c2cc(N3CCC(NC(=O)c4ccc(Cl)s4)CC3)n[nH]2)cc1,/,/,.,/,/,/
CNC(=O)[C@@H]1CN(C(=O)c2nn(C)c3ccccc23)C[C@H]1C1CCN(C)CC1,/,/,.,/,/,/
C#CCN(Cc1nc(N2CCOCC2)c2ccc(Cl)cc2n1)Cc1ccco1,.,/,.,/,/,/
COC(=O)N1C(=O)[C@@](c2ccccc2)(C2CCCCC2)N1C(=O)OC,.,.,.,.,45µM,.
NC(=S)N/N=C/c1ccccc1[N+](=O)[O-],.,.,35µM,.,.,.
C=CCNc1oc(-c2ccco2)nc1S(=O)(=O)c1ccccc1,.,.,?,.,45µM,.
CC1(C)CC(=O)C2=C(C1)OC1=C(C(=O)CC(C)(C)C1)C2c1ccc(O)cc1O,.,.,?,.,3.55µM,.
COc1ccc(-c2cc(C(=O)OCC(=O)c3ccc(C)cc3)c3cccc(Cl)c3n2)cc1,.,.,?,.,.,.
Cc1cc(N2C(=O)C(O)=C(C(=O)c3cc4ccccc4o3)C2c2cccc(Br)c2)no1 (centres undefined),.,.,45µM,.,.,.
O=C1c2cc(N3CCOCC3)nc(-c3ccc(F)cc3)c2CN1CC1CC1,/,/,32µM,/,/,/
SMILES,GRP78 ERSR act,IDH1 R132H inh,ALOX12 inh,TrxR1 substrate,TrxR1 inh,Anesthetic bind
S=C(NCCSCc1c(Cl)cccc1Cl)Nc1ccccc1,.,.,35µM,.,.,.
O=C(CCl)N1CCN(C(=O)C2COc3ccccc3O2)CC1 (centres undefined),.,.,.,.,28µM,/
CCN(CC)c1ccc(NC(=S)NC(=O)C2CCC2)cc1,.,.,?,.,44.7µM,.
Oc1ccc(C2(c3ccc(O)cc3)CCCC2)cc1,/,/,35µM,/,/,/
O=C(C1CCCN(Cc2ccc(Cl)cc2)C1)N1CCCCC1 (centres undefined),.,.,0.63µM,.,.,.
Clc1cccc(CN2CCSCC2)c1,.,.,0.35µM,.[2.29 µM],.,?
CC1(C)CC(N2CCCC2)=CC(=[N+]2CCCC2)C1,.,.,40µM,.,.,.
COc1cc(CNc2ccc(O)cc2)cc(Br)c1OCc1ccccc1F,.,.,/,.,20µM,.
O=C1CC(=C(c2ccccc2)c2ccccc2)C(=O)N1CCCCN1CCN(c2ccccc2)CC1,.,.,39.8µM,.,.[0.457 µM],?
O=C(CN1CCN(Cc2ccc3c(c2)OCO3)CC1)N1c2ccccc2Sc2ccccc21,.,/,0.79µM,/,/,/
Cc1ccc(C)c(-c2cc(C(=O)O)c3cc(C)ccc3n2)c1,/,/,.,/,/,/
C=CCNC(=S)NC(=O)c1ccc(C)c(Br)c1,.,.,35µM,.,?,.
O=[N+]([O-])c1c(NCCCO)cc(Sc2nc3ccccc3s2)c2nonc12,.,.,/,.,0.63µM,?
COc1cc(/C=C2/C(=O)NN(c3cccc(C)c3)C2=O)ccc1OC(=O)c1ccco1,.,.,35µM,.,?,.
CC(=O)Nc1cc(-c2ccc(CO)cc2)cn2c(-c3ccc(F)cc3)cnc12,?,/,44.7µM,/,/,/
COc1cc(CN2CCN(S(=O)(=O)c3ccccc3)CC2)cc(OC)c1O,.,.,.,.,20µM,.
O=[S+]([O-])(Nc1ccccc1)c1ccc2c(c1)OCCN(Cc1ccccn1)C2,/,/,.,/,/,/
CC(C)Oc1ccc(Br)cc1/C=C/C(=O)O,/,/,.,/,/,/
COc1ccc(C(=O)N2CCCC(c3noc(COc4ccccc4)n3)C2)cc1 (centres undefined),/,/,.,/,/,/
CC(=O)NC(Nc1c(C)n(C)n(-c2ccccc2)c1=O)C(Cl)(Cl)Cl (centres undefined),.,.,?,.,56.2µM,.
CCCCN(CC)c1ccc(NS(=O)(=O)c2ccc3c(c2)CCCC3)cc1C(=O)O,/,/,1.58µM,/,/,/
CCOC(=O)C1=C(C)N(c2ccc(OC)cc2)C(=O)/C1=C\c1cccs1,.,.,.,.,.,.
Cc1ccc(NC(=S)NCc2ccc3c(c2)cc(C)n3C)c(C)c1,.,.,35.5µM,.,.,?
CCNC(=O)NC(=O)COC(=O)c1ccccc1SCC(=O)NC(=O)NCC,.,.,.,.,35.5µM,.
S=C1NCCc2ccccc2C1c1ccccc1Cl (centres undefined),.,.,?,.[0.457 µM],.,.

# High-throughput results from PubChem BioAssay.
